Screening results from PubChem BioAssay.
Compounds with a hit are over-represented: about 1.4% of the library has one in this group of screens.
HTR5A inv ctr: HTR5A inverse agonists in luminescence cell assay, primary screen, counter-screen for OPRM1-OPRD1 heterodimer inverse agonist project, full-deck HTS; 0.083% of 340,000 active; AID 504634, 2011; HTR5A cell line, inverse agonism; inhibition, % at 9.3 µM; 5-hydroxytryptamine receptor 5A (Homo sapiens), P47898; in the data active = inhibition mostly above about 23%, no sharp cut-off; inactive = mostly below about 18%
p-CIP stab down: p/CIP-EGFP fusion destabilizers, primary screen, fluorescence, F442A cells; Q05BA5; 16 h; decrease of EGFP signal, % at 10 µM; 0.01% of 290,000 active;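 active = EGFP signal decrease of at least 30% at 10 µM or well 3 SD below plate mean, unless failing retest; inactive = the rest, including hits failing retest or dose response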
MOR-DOR inv ag: inverse agonists of MOR-DOR heterodimerization, primary screen, cell-based, luminescence | cell-based MOR-DOR heterodimer luminescence, inverse agonism | AID 504357, 2011 | inhibition, % at 9.3 µM | Mu-type opioid receptor (Homo sapiens) + Delta-type opioid receptor (Homo sapiens), … | 0.21% of 340,000 active; in the data active = inhibition above about 22%, passing the limit was not always enough
Target sequence (P35372 whole entry, looked up): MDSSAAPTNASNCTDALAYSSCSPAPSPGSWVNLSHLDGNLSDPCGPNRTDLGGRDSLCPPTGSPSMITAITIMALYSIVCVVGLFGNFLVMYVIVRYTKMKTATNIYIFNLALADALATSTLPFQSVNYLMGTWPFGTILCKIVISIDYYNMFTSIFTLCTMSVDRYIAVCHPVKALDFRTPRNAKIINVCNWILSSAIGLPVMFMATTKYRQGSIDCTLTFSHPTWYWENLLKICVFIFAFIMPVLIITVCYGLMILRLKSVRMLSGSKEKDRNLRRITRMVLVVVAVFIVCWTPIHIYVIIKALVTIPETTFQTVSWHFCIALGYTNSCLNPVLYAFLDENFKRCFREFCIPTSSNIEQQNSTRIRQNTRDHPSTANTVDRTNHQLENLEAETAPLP
Target sequence (P41143 whole entry, looked up): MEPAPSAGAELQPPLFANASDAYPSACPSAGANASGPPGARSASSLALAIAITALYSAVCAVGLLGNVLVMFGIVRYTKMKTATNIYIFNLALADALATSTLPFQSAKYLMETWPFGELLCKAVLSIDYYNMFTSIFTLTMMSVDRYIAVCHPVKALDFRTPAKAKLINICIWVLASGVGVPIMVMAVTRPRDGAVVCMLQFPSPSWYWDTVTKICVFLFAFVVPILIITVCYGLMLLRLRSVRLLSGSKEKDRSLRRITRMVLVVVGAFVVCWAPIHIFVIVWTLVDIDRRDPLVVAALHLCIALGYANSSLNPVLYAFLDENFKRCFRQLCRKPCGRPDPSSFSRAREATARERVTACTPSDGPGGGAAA
OPRM1-OPRD1 ag: agonists of OPRM1-OPRD1 heterodimerization, primary screen, cell-based, luminescence; activation, % at 9.3 µM; cells; Mu-type opioid receptor (Homo sapiens) + Delta-type opioid receptor (Homo sapiens), …; 0.3% of 340,000 active; in the data active = activation above about 18%
MIN6 prolif-1: inducers of MIN6 beta-cell proliferation, primary screen, ATP luminescence, uHTS | MIN6 cells proliferation, ATPlite luminescence, 48 h; cells starved in 0.2% serum; 100% = growth in 10% serum | proliferation, % at 10 µM | 0.29% of 330,000 active | AID 2380, 2010;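 active = compounds whose signal lies at least 3.5 SD above the mean of all wells on their plate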
HTR5A ag: HTR5A agonists in luminescence cell assay, primary screen, counter-screen for OPRM1-OPRD1 heterodimer agonist project, full-deck HTS | 5-hydroxytryptamine receptor 5A (Homo sapiens), P47898 | cell-based | activation, % at 9.3 µM | 0.61% of 340,000 active; in the data active = activation mostly above about 9.5%, no sharp cut-off; inactive = mostly below about 7.6%
MIN6 prolif-2: inducers of beta-cell proliferation in MIN6, confirmation, MIN6 cells, mouse; shares compounds with MIN6 prolif-1; ATPlite luminescence, 48 h; cells kept in 0.2% serum; scaled between 0.2% and 10% serum; proliferation increase, % at 50 µM; 920 tested, under 10 active; AID 463095, 2010;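 active = proliferation increase above 40% at any of the four tested concentrations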
Large screens that a line does not name were inactive (follow-up assays come after a bar, where shown).

O=C(C[C@H]1C/C=C\CCC(=O)O[C@@H](c2ccccc2)CNC1=O)NCCO	none (no result: p-CIP stab down)
CCc1ccc(NC(=O)c2noc3c2CCc2ccccc2-3)cc1	MIN6 prolif-1 7.2 | MIN6 prolif-2 inactive
COCCN(C(=O)c1cc(Cl)ccn1)c1c(N)n(Cc2ccccc2)c(=O)[nH]c1=O	none (no result: p-CIP stab down)
CCCCCCC[C@@H](C/C=C/CCC(=O)N(C)C/C(=C/Cl)C/C(=C\C(=O)N1C[C@H](O)CC1=O)OC)OC	none (no result: p-CIP stab down)
COc1ccc(NC(=O)Nc2ccc3c(c2)CCC3)cc1	none
CCCCn1c(N)c(N(CC(C)C)C(=O)COc2cc(C)ccc2Cl)c(=O)[nH]c1=O	none (no result: p-CIP stab down)
C=CCN1C(=O)/C(=C2/Sc3ccccc3N2CCCS(=O)(=O)O)SC1=S	MIN6 prolif-1 6.4 | MIN6 prolif-2 inactive
CC1CN(c2nc(N(C)c3ccccc3)nc(N)c2[N+](=O)[O-])CC(C)O1 (stereo unspecified)	MIN6 prolif-1 8.7 | MIN6 prolif-2 inactive
CCOc1ccccc1-n1c(SCC(=O)N2CCCc3ccccc32)nnc1-c1cccnc1	MIN6 prolif-1 6.6 | MIN6 prolif-2 inactive
COc1ccc(NC(=O)/C(C#N)=C/c2ccc(OCCN3CCOCC3)c(OC)c2)c(OC)c1	MIN6 prolif-1 11 | MIN6 prolif-2 inactive
CC(=O)Nc1nnc(SCC(=O)NCc2ccc3c(c2)OCO3)s1	MIN6 prolif-1 13 | MIN6 prolif-2 inactive
COC(=O)c1[nH]c2ccc(C)cc2c1NC(=O)Nc1ccc(OC)cc1	none
COCCOc1ccc(C(F)(F)F)cc1NC(=O)c1ccccc1F	MIN6 prolif-1 6.7 | MIN6 prolif-2 inactive
N#Cc1ccc(C(=O)Nn2cnnc2)cc1	MIN6 prolif-1 8.2 | MIN6 prolif-2 inactive
CN[C@@H](C)C(=O)NC[C@H]1O[C@@H](n2cnc3c(N)ncnc32)[C@H](O)[C@@H]1O	none (no result: p-CIP stab down, MIN6 prolif-1)
CCOC(=O)C(=CNc1cccc(C)c1C)C(=O)OCC	none
O=C(Nc1ccc(NS(=O)(=O)c2ccccc2)cc1)c1ccccc1Cl	none (no result: p-CIP stab down)
CCC(C)(C(=O)NC1CCCC1)N(Cc1ccco1)C(=O)c1ccc2c(c1)OCO2 (stereo unspecified)	MIN6 prolif-1 8.7 | MIN6 prolif-2 inactive
COc1cc2c(cc1OC)CN(C(=O)c1sccc1C)CC2	MIN6 prolif-1 5.1 | MIN6 prolif-2 inactive
Cc1ccc(NC(=O)COC(=O)c2nn(C)c(=O)c3ccccc23)cc1F	none (no result: p-CIP stab down)
CC(=O)Nc1cccc(-c2cnc(N)c(C(=O)c3cccnc3)n2)c1	MIN6 prolif-1 11 (no result: p-CIP stab down) | MIN6 prolif-2 inactive
COc1cccc(/C=N/n2c(C3CCCCC3)n[nH]c2=S)c1	MIN6 prolif-1 6.9 | MIN6 prolif-2 inactive
CCCNC(=O)Cn1c(=O)/c(=C/c2ccc(-c3ccc([N+](=O)[O-])cc3)o2)s/c1=C\C(=O)C(C)(C)C	none (no result: p-CIP stab down, MIN6 prolif-1)
O=C(CCCOc1ccccc1)Nc1cccc(S(=O)(=O)N2CCCCCC2)c1	none (no result: p-CIP stab down)
CCOc1cc(CNc2ccc(O)cc2)cc(Br)c1OCc1ccccc1F	none
Cc1ccc(CSc2nnc(-c3ccccn3)n2C)cc1	MIN6 prolif-1 7.1 | MIN6 prolif-2 inactive
CCOc1ccc(CCNS(=O)(=O)c2ccc3c(c2)N(C(C)=O)CCO3)cc1OCC	MIN6 prolif-1 15 | MIN6 prolif-2 inactive
CC[N+]1(C)CCC(O)(c2ccc(OC)cc2)C(C(=O)c2ccc(OC)cc2)C1 (stereo unspecified)	none (no result: p-CIP stab down, MIN6 prolif-1)
NC(=O)C1CCN(CC(=O)Nc2ccccc2Sc2ccccc2)CC1	MIN6 prolif-1 7.1 | MIN6 prolif-2 inactive
COc1ccc(C(=O)N=C2SC3CS(=O)(=O)CC3N2Cc2ccc(OC)c(OC)c2)cc1 (stereo unspecified)	MIN6 prolif-1 11 | MIN6 prolif-2 inactive
CCOC(=O)c1cc2c(=O)n3ccccc3nc2n(Cc2ccco2)c1=NC(=O)c1cccnc1	MIN6 prolif-1 9.5 | MIN6 prolif-2 inactive
O=C(COC(=O)Cc1c(F)cccc1Cl)NCc1ccc2c(c1)OCO2	none (no result: p-CIP stab down)
NC(=O)c1cnccc1C=Cc1ccccc1	none (no result: p-CIP stab down, MIN6 prolif-1)
C=CC[C@@H](CC(=O)OC(C)(C)C)C(=O)OC[C@H]1CCCN1C(=O)[C@@H](CC=C)CC(=O)N(CCO)Cc1ccccc1	none (no result: p-CIP stab down)
COc1ccc(C(CNC(=O)c2cccc(S(=O)(=O)Nc3ccc(F)cc3)c2)N(C)C)cc1 (stereo unspecified)	none (no result: p-CIP stab down)
CCCCn1c(N)c(N(CCC(C)C)C(=O)COC(=O)Cc2ccc(Cl)cc2)c(=O)[nH]c1=O	none (no result: p-CIP stab down, MIN6 prolif-1)
N#Cc1c2c(c(NCCN3CCOCC3)n3c1nc1ccccc13)CCCC2	MIN6 prolif-1 7.5 | MIN6 prolif-2 inactive
O=C(Nc1cccc2c1C(=O)NC2=O)c1ccccc1[N+](=O)[O-]	none
CC1(c2ccccc2)NC(=O)N(CC(=O)Nc2ccc3c(c2)CCC3)C1=O (stereo unspecified)	none (no result: p-CIP stab down)
Cc1onc(-c2ccccc2Cl)c1C(O)c1ccc(F)cc1 (stereo unspecified)	none
CCC(CC)NCC(O)COc1ccc(Br)cc1 (stereo unspecified)	none
COc1cc(NC(=O)c2ccccc2F)c(OC)cc1NC(=O)CN1CCCCC1	MIN6 prolif-1 9.3 | MIN6 prolif-2 inactive
CCOC(=O)c1c(-c2cccs2)csc1NC(C)=O	MIN6 prolif-1 13 | MIN6 prolif-2 inactive
O=C(CSc1ccc2nnc(CCNC(=O)c3ccccc3)n2n1)NCCc1ccccc1	MIN6 prolif-1 10 | MIN6 prolif-2 inactive
Nc1ncnc2c1ncn2[C@H]1C[C@H](O)[C@@H](COP(=O)(O)O)O1	MIN6 prolif-1 13 | MIN6 prolif-2 inactive
CCn1c(O)c(/C=N/N=C/c2ccc(OC)cc2)c2cc(C3=NNC(=O)CC3)ccc21	none
COc1ccc(CS(=O)(=O)CC(C)(O)c2ccccc2Cl)cc1 (stereo unspecified)	MIN6 prolif-1 8.9 | MIN6 prolif-2 inactive
CC(=O)Nc1ccc(NC(=O)CSc2nc(N)c(NC(=O)c3ccco3)c(=O)[nH]2)cc1	none
C/C(=N\NS(=O)(=O)c1ccc(C)cc1)c1cc2ccccc2oc1=O	MIN6 prolif-1 8.4 | MIN6 prolif-2 inactive
CC(=O)Nc1ccc2[nH]c3ccccc3c2c1	none
COc1ccc2nc(C)cc(N/N=C/c3cccc(OC)c3O)c2c1	none
Nc1ccc(C(=O)N2CCN(S(=O)(=O)c3ccc4c(c3)OCCCO4)CC2)cc1[N+](=O)[O-]	none (no result: p-CIP stab down)
NC(=O)C1CCN(CC(=O)Nc2ccccc2Sc2ccc(Cl)cc2)CC1	none
CC(=O)Nc1ccc(Oc2cnccn2)cc1	MIN6 prolif-1 0.0 | MIN6 prolif-2 inactive
O=C(c1cccc([N+](=O)[O-])c1)N1CCCC(C(=O)N2CCc3ccccc3C2)C1 (stereo unspecified)	MIN6 prolif-1 6.0 | MIN6 prolif-2 inactive
CN1C(=O)c2cccc3c(Cl)ccc(c23)C1=O	MIN6 prolif-1 6.9 | MIN6 prolif-2 inactive
Cc1nnc2n(Cc3ccccc3)c(=O)c3c4c(sc3n12)CN(Cc1ccccc1)CC4	none (no result: HTR5A inv ctr, MOR-DOR inv ag, OPRM1-OPRD1 ag, MIN6 prolif-1, HTR5A ag)
O=C(Cc1ccc(-c2ccccc2)cc1)Nc1ccccc1	MIN6 prolif-1 6.0 | MIN6 prolif-2 inactive
